Data: PubChem BioAssay
Values joined by “and” are separate entries in the source; they are usually repeats but may differ in a detail not shown here. Equal entries are not always repeated. Unmarked numbers belong to inactive results. Active and inactive are the calls of the source.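 Rule for the calls: active = thallium flux through the channel raised or lowered by more than 3 SD from vehicle-only wells, actives on both sides; inactive = the rest.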

What follows are compounds tested on F380Y (assay: modulators of BK channel variants, profiling panel, selectivity assay, cell-based, U2OS BacMam, thallium flux, beta subunits (AID 1259406;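 note: initial slope of Thallos dye fluorescence rise after thallium is added; log ratio against the mean of 0.3% DMSO vehicle wells on the same plate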)). Details: at 30 µM.

Compound	log fold change Tl+ flux
OCCOCCN1CCN(C2=Nc3ccccc3Sc3ccccc32)CC1	0.134 (active)
NCC1CCC(C(=O)Oc2ccc(CCC(=O)O)cc2)CC1 (stereo not drawn)	-0.0268
CC[N+](C)(CC)CCOC(=O)C(O)(c1ccccc1)C1CCCCC1 (stereo not drawn)	-0.192 (active)
CCc1c(C)[nH]c2c1C(=O)C(CN1CCOCC1)CC2 (stereo not drawn)	0.0409
Nc1ccn([C@H]2CC[C@@H](CO)O2)c(=O)n1	0.0263
Cc1ccsc1C(=CCCN1CCC[C@@H](C(=O)O)C1)c1sccc1C	0.0491
COCc1c(C(C)C)nc(C(C)C)c(/C=C/[C@@H](O)C[C@@H](O)CC(=O)O)c1-c1ccc(F)cc1	0.216 (active)
CC(Oc1c(Cl)cccc1Cl)C1=NCCN1 (stereo not drawn)	0.00819
CCN(CC)CCNC(=O)c1cc(Cl)c(N)cc1OC	-0.00476
NS(=O)(=O)c1cc(C(=O)O)c(NCc2ccco2)cc1Cl	-0.0179
Cc1ncc([N+](=O)[O-])n1CC(O)CCl (stereo not drawn)	-0.0142
CCCN[C@H]1CCc2nc(N)sc2C1	0.0634 and -0.0393
CN(CCOc1ccc(NS(C)(=O)=O)cc1)CCc1ccc(NS(C)(=O)=O)cc1	0.0506
COC(=O)CCc1ccc(OCC(O)CNC(C)C)cc1 (stereo not drawn)	-0.0174
COc1ccc2nc(S(=O)Cc3ncc(C)c(OC)c3C)[nH]c2c1 (stereo not drawn)	0.0402
COc1cc(OC)c(C(=O)CCCN2CCCC2)c(OC)c1	-0.00984
CC(C)(C)NC(=O)[C@H]1CC[C@H]2[C@@H]3CC[C@H]4NC(=O)C=C[C@]4(C)[C@H]3CC[C@]12C	0.0287
COC(=O)C1=C(C)NC(C)=C(C(=O)OCC(C)C)C1c1ccccc1[N+](=O)[O-] (stereo not drawn)	0.333 (active)
CCOC(=O)C1=C(C)NC(C)=C(C(=O)OC)C1c1cccc(Cl)c1Cl (stereo not drawn)	0.00922
Nc1nnc(-c2cccc(Cl)c2Cl)c(N)n1	-0.00765

Compound	log fold change Tl+ flux
Oc1ccc(C2CNCCc3c2cc(O)c(O)c3Cl)cc1 (stereo not drawn)	0.0202
COc1cc(C)c(Cc2cnc(N)nc2N)cc1OC	0.0111
COc1cc2nc(N3CCN(C(=O)C4CCCO4)CC3)nc(N)c2cc1OC (stereo not drawn)	0.0434
CC(C)(C)NC(=O)[C@@H]1CN(Cc2cccnc2)CCN1C[C@@H](O)C[C@@H](Cc1ccccc1)C(=O)N[C@H]1c2ccccc2C[C@H]1O	-0.012
C[C@H](NC(CCc1ccccc1)C(=O)O)C(=O)N1CCC[C@H]1C(=O)O (stereo partly drawn)	0.0291
CN1CCN(c2c(F)cc3c(=O)c(C(=O)O)cn4c3c2SCC4)CC1	0.0311
C[C@@H]1C[C@H]2[C@@H]3CCC4=CC(=O)C=C[C@]4(C)[C@@]3(F)[C@@H](O)C[C@]2(C)[C@H]1C(=O)CO	0.0533
CNCC(O)c1ccc(O)c(O)c1 (stereo not drawn)	-0.0223
CC(=O)Nc1ccc(CC(=O)O)cc1	-0.0209
O=C(NCCO[N+](=O)[O-])c1cccnc1	0.0612
O=c1[nH]cnc2c1ncn2[C@H]1CC[C@@H](CO)O1	-0.00984
CC(C)[C@H](N)C(=O)OCCOCn1cnc2c(=O)[nH]c(N)nc21	-0.0232
O=C1N(c2ccccc2)c2ccccc2C1(Cc1ccncc1)Cc1ccncc1	0.0425
CC(C)NCC(O)COc1ccc(COCCOC(C)C)cc1 (stereo not drawn)	0.0667
CCc1nn(CCCN2CCN(c3cccc(Cl)c3)CC2)c(=O)n1CCOc1ccccc1	-0.403 (active)
COc1ccccc1N1CCN(CC(O)COc2cccc3ccccc23)CC1 (stereo not drawn)	-0.03
CN(C)CC[C@@H](c1ccc(Br)cc1)c1ccccn1	0.102
Brc1c(NC2=NCCN2)ccc2nccnc12	-0.0564
Cc1[nH]c(=O)c(C#N)cc1-c1ccncc1	0.00987

These compounds were tested on F380Y/beta1 in the same assay as above. Details: at 30 µM.

Compound	log fold change Tl+ flux
OCCOCCN1CCN(C2=Nc3ccccc3Sc3ccccc32)CC1	0.105 (active)
NCC1CCC(C(=O)Oc2ccc(CCC(=O)O)cc2)CC1 (stereo not drawn)	-0.0246
CC[N+](C)(CC)CCOC(=O)C(O)(c1ccccc1)C1CCCCC1 (stereo not drawn)	-0.0336
CCc1c(C)[nH]c2c1C(=O)C(CN1CCOCC1)CC2 (stereo not drawn)	0.015
Nc1ccn([C@H]2CC[C@@H](CO)O2)c(=O)n1	0.0264
Cc1ccsc1C(=CCCN1CCC[C@@H](C(=O)O)C1)c1sccc1C	0.0426
COCc1c(C(C)C)nc(C(C)C)c(/C=C/[C@@H](O)C[C@@H](O)CC(=O)O)c1-c1ccc(F)cc1	0.473 (active)
CC(Oc1c(Cl)cccc1Cl)C1=NCCN1 (stereo not drawn)	-0.000881
CCN(CC)CCNC(=O)c1cc(Cl)c(N)cc1OC	-0.00572
NS(=O)(=O)c1cc(C(=O)O)c(NCc2ccco2)cc1Cl	-0.0049
Cc1ncc([N+](=O)[O-])n1CC(O)CCl (stereo not drawn)	-0.0206
CCCN[C@H]1CCc2nc(N)sc2C1	0.0248
CN(CCOc1ccc(NS(C)(=O)=O)cc1)CCc1ccc(NS(C)(=O)=O)cc1	0.0264
COC(=O)CCc1ccc(OCC(O)CNC(C)C)cc1 (stereo not drawn)	0.0192
COc1ccc2nc(S(=O)Cc3ncc(C)c(OC)c3C)[nH]c2c1 (stereo not drawn)	0.0641
COc1cc(OC)c(C(=O)CCCN2CCCC2)c(OC)c1	-0.00851
CC(C)(C)NC(=O)[C@H]1CC[C@H]2[C@@H]3CC[C@H]4NC(=O)C=C[C@]4(C)[C@H]3CC[C@]12C	0.0111
COC(=O)C1=C(C)NC(C)=C(C(=O)OCC(C)C)C1c1ccccc1[N+](=O)[O-] (stereo not drawn)	0.689 (active)
CCOC(=O)C1=C(C)NC(C)=C(C(=O)OC)C1c1cccc(Cl)c1Cl (stereo not drawn)	-0.0618
Nc1nnc(-c2cccc(Cl)c2Cl)c(N)n1	-0.046

Compound	log fold change Tl+ flux
Oc1ccc(C2CNCCc3c2cc(O)c(O)c3Cl)cc1 (stereo not drawn)	-0.0465
COc1cc(C)c(Cc2cnc(N)nc2N)cc1OC	0.0334
COc1cc2nc(N3CCN(C(=O)C4CCCO4)CC3)nc(N)c2cc1OC (stereo not drawn)	-0.102
CC(C)(C)NC(=O)[C@@H]1CN(Cc2cccnc2)CCN1C[C@@H](O)C[C@@H](Cc1ccccc1)C(=O)N[C@H]1c2ccccc2C[C@H]1O	-0.0545
C[C@H](NC(CCc1ccccc1)C(=O)O)C(=O)N1CCC[C@H]1C(=O)O (stereo partly drawn)	0.00867
CN1CCN(c2c(F)cc3c(=O)c(C(=O)O)cn4c3c2SCC4)CC1	0.0284
C[C@@H]1C[C@H]2[C@@H]3CCC4=CC(=O)C=C[C@]4(C)[C@@]3(F)[C@@H](O)C[C@]2(C)[C@H]1C(=O)CO	0.0836
CNCC(O)c1ccc(O)c(O)c1 (stereo not drawn)	-0.0248
CC(=O)Nc1ccc(CC(=O)O)cc1	-0.00468
O=C(NCCO[N+](=O)[O-])c1cccnc1	0.00537
O=c1[nH]cnc2c1ncn2[C@H]1CC[C@@H](CO)O1	-0.0163
CC(C)[C@H](N)C(=O)OCCOCn1cnc2c(=O)[nH]c(N)nc21	-0.0206
O=C1N(c2ccccc2)c2ccccc2C1(Cc1ccncc1)Cc1ccncc1	-0.0119
CC(C)NCC(O)COc1ccc(COCCOC(C)C)cc1 (stereo not drawn)	0.0784
CCc1nn(CCCN2CCN(c3cccc(Cl)c3)CC2)c(=O)n1CCOc1ccccc1	-0.178 (active)
COc1ccccc1N1CCN(CC(O)COc2cccc3ccccc23)CC1 (stereo not drawn)	-0.0336
CN(C)CC[C@@H](c1ccc(Br)cc1)c1ccccn1	0.0384
Brc1c(NC2=NCCN2)ccc2nccnc12	0.00839
Cc1[nH]c(=O)c(C#N)cc1-c1ccncc1	-0.00723
